Experimental data taken from PubChem BioAssay AID374 (University of Pittsburgh Molecular Library Screening Center, 2006).
Out of some 65,000 compounds screened, about 100 (0.15%) were called active.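 The calls were made as follows: active = inhibition above about 50% (limit read from the data); inconclusive = inhibition over screen mean plus 3 SD, below that limit; inactive = the rest.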 Shown is part of a subset that was picked to be rich in actives.

target: Dual specificity protein phosphatase 1 (Homo sapiens) (UniProt P28562); experiment: blockers of human DUSP1 activity – biochemical, in vitro, primary screen (AID 374); conditions: recombinant MKP-1, OMFP hydrolysis fluorescence; active compounds read high;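 compounds tested at a single concentration somewhere between 10 and 100 µM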;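 also: 0% = DMSO max control wells and 100% = wells with enzyme stopped by NaOH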
Sequence (P28562 whole entry, looked up): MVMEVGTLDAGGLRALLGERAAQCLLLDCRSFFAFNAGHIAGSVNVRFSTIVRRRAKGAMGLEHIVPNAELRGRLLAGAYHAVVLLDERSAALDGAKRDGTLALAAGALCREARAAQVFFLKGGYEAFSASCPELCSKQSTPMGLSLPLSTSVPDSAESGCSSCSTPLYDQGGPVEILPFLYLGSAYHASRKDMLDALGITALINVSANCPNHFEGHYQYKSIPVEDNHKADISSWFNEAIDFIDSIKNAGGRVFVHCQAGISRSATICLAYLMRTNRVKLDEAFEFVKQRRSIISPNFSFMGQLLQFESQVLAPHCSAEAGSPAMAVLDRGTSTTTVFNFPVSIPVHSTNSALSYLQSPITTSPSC

| Compound | inhibition |
| --- | --- |
| CCCNc1ncnc2sc(C)c(C)c12 | 6.02% (inactive) |
| O=C(NCCN1CCOCC1)c1ccc2c(c1)ncn2C1CCCC1 | -1.23% (inactive) |
| O.O.O.O=S(=O)([O-])OC[C@H]1O[C@@H](O[C@]2(COS(=O)(=O)[O-])O[C@H](OS(=O)(=O)[O-])[C@@H](OS(=O)(=O)[O-])[C@@H]2OS(=O)(=O)[O-])[C@H](OS(=O)(=O)[O-])[C@@H](OS(=O)(=O)[O-])[C@@H]1OS(=O)(=O)[O-].[Al] | 9.95% (inactive) |
| O=C(Cn1nnc(-c2ccc(CN3CCOCC3)cc2)n1)NC1CCCCC1 | -10.1% (inactive) |
| O=C(Oc1ccc2c(c1)CCC2)N1CCOCC1 | -9.77% (inactive) |
| CC1=NC2(CCCc3c2no[n+]3[O-])N(O)C1(C)C (stereo not drawn) | 10.4% (inactive) |
| O=C(O)c1ccc(COCC(F)(F)F)cc1 | 5.73% (inactive) |
| Cn1cccc1C(=O)NC(=O)COC(=O)Cc1coc2ccc3ccccc3c12 | 31.4% (inactive) |
| O=C1c2cccnc2C(Nc2ccc(S(=O)(=O)N3CCCCCC3)cc2)N1Cc1ccccc1 (stereo not drawn) | 51.4% (active) |
| CCOc1cc(/C=N/n2cnnc2)c(Br)cc1O | -7.39% (inactive) |
| CCC(=O)Nc1ccccc1N1CCN(S(C)(=O)=O)CC1 | 6.41% (inactive) |
| Cc1nc(-c2ccc(NC(=O)c3cccs3)cc2)cs1 | -3.52% (inactive) |
| Cc1n[nH]c(C)c1S(=O)(=O)N1CCCC(C(=O)NCC2COc3ccccc3O2)C1 (stereo not drawn) | 2.75% (inactive) |
| CCOc1ccc2nc(SC(CC)C(=O)Nc3cc(C)on3)sc2c1 (stereo not drawn) | 2.57% (inactive) |
| CC(=O)N1CCN(c2cccc(C)c2C)CC1 | 9.16% (inactive) |
| O=C(Cn1nnc2ccccc2c1=O)Nc1cc(C(F)(F)F)ccc1N1CCOCC1 | 36.2% (inactive) |
| Cc1ccc(Nc2nc(CSc3nnnn3-c3ccccc3)cc(=O)[nH]2)cc1 | 53.9% (active) |
| COc1ccc(OCC(=O)N2CCN(C(=O)COc3ccccc3)CC2)cc1 | 3.4% (inactive) |
| CCCCCCn1c(CN2CCCCC2)nc2c1c(=O)n(C)c(=O)n2C | 3.15% (inactive) |
| CC(=O)N(CN1C(=O)C2CC=CCC2C1=O)c1cccc(Cl)c1 (stereo not drawn) | 4.23% (inactive) |
| CCOC(=O)N1CCN(CC(=O)c2c(C)[nH]c3ccccc23)CC1 | 1.62% (inactive) |
| COc1cc(Br)cc(/C=N/c2ncn[nH]2)c1O | -1.54% (inactive) |
| Cc1nn(-c2ccccc2)c2c1C(=O)NC(=O)C(C)(C)C2 | -21.3% (inactive) |

| Compound | inhibition |
| --- | --- |
| Cn1c(SCC(=O)Nc2cccc(O)c2)nnc1-c1ccc(S(=O)(=O)N2CCOCC2)cc1 | -24.3% (inactive) |
| O=c1cc(CO)oc(CN2CCC(Cc3ccccc3)CC2)c1O | 8.32% (inactive) |
| CCc1ccccc1N(CC(=O)NCCSCc1ccco1)S(C)(=O)=O | -0.33% (inactive) |
| O=C(CCC(=O)N1CCN(S(=O)(=O)c2ccccc2)CC1)NC1CCCc2ccccc21 (stereo not drawn) | 28.7% (inactive) |
| CN(C)CCCn1c(N)c(C#N)c2nc(C#N)c(C#N)nc21 | 2.01% (inactive) |
| COC(=O)C1C(=O)CC(C)(O)C(C(=O)OC)C1c1ccc2c(c1)OCO2 (stereo not drawn) | 4.11% (inactive) |
| O=C(Oc1cccnc1)c1cc2ccccc2oc1=O | 10.3% (inactive) |
| c1csc(CN2CCN(Cc3cccs3)C2c2cccs2)c1 | -1.36% (inactive) |
| CCN(CC)S(=O)(=O)c1cccc(C(=O)Nc2cc(C)nn2-c2nc(C)cc(C)n2)c1 | -26.4% (inactive) |
| COc1ccccc1Oc1ccc(S(=O)(=O)Nc2cccnc2)cc1 | -6.18% (inactive) |
| COc1cccc(CN2C(=O)CCC2(C)C(=O)NC2CCCCCC2)c1 (stereo not drawn) | 10.3% (inactive) |
| Cn1c(C(=O)N2CCC(C(N)=O)CC2)cc2c(=O)n(C)c3ccccc3c21 | 8.99% (inactive) |
| COc1ccccc1N1CCN(C(=O)CSc2nnc(-c3ccoc3C)o2)CC1 | 2.49% (inactive) |
| O=C(NC(=O)c1ccc(Cl)c(Cl)c1)OC1CCS(=O)(=O)C1 (stereo not drawn) | 0.18% (inactive) |
| COCCOC(=O)C1=C(C)NC(=O)NC1c1ccc(Cl)cc1 (stereo not drawn) | 5.89% (inactive) |
| CCn1c(SCC(=O)Nc2cc(C)c(Cl)cc2OC)nnc1-c1ccco1 | 13% (inactive) |
| CC(C)CNC(=O)C1CCCN(S(=O)(=O)c2ccc(-n3cnnn3)cc2)C1 (stereo not drawn) | 10.4% (inactive) |
| COCCOC(=O)C1=C(C)N=c2s/c(=C\c3cccs3)c(=O)n2C1c1cccs1 (stereo not drawn) | -3.72% (inactive) |
| COc1ccc(OC)c(C(=O)c2coc3ccc(OC)cc23)c1 | 3.61% (inactive) |
| CC(C)COC(=O)c1ccc(NC(=O)C2C3C=CC(C3)C2C(=O)O)cc1 (stereo not drawn) | 23.6% (inactive) |
| C=CCn1c(COc2ccccc2F)nnc1SCC(=O)N1CC(=O)Nc2ccccc21 | 2.2% (inactive) |
| CCn1c(Cc2ccccc2)nnc1SCc1nc2ccccc2c(=O)[nH]1 | 7.32% (inactive) |
| O=C(O)CN(Cc1ccco1)S(=O)(=O)c1ccc(F)cc1 | -3.94% (inactive) |

| Compound | inhibition |
| --- | --- |
| CC1(C)CC(=O)C=C(NCCCN2CCCC2=O)C1 | -21.7% (inactive) |
| Cc1nn(CC(=O)Nc2ccc3c(c2)nc(CN2CCCCC2)n3C)c(=O)c2ccccc12 | 21.5% (inactive) |
| CC1CCCCN1CC(=O)NCc1ccc2c(c1)OCO2 (stereo not drawn) | 11.8% (inactive) |
| Cn1cc(S(=O)(=O)N2CCC(Cc3ccccc3)CC2)c(=O)n(C)c1=O | 13.6% (inactive) |
| COc1ccc(S(=O)(=O)Nc2ccc(S(=O)(=O)N3CCCCC3)cc2)cc1OC | -11.3% (inactive) |
| CCOC(=O)CSc1nnc(-c2ccco2)n1C | -29.8% (inactive) |
| COc1ccc(C(=O)N(Cc2ccc(N(C)C)cc2)C2CCS(=O)(=O)C2)cc1 (stereo not drawn) | 0.01% (inactive) |
| Cc1nnc(SCC(=O)N2CCc3ccccc32)n1-c1ccccc1 | 17.3% (inactive) |
| O=C(Nc1cnccn1)c1cccnc1 | 35.7% (inactive) |
| COc1ccc(-n2c(SCC(=O)NCc3cccs3)nnc2-c2ccoc2C)cc1 | -10% (inactive) |
| CCOC(=O)N1CCN(C(=O)c2ccc(CN(c3ccc(C)c(C)c3)S(C)(=O)=O)cc2)CC1 | 6.83% (inactive) |
| Cc1cccc(N)c1SC1CCCCC1O (stereo not drawn) | -21.7% (inactive) |
| COc1ccc(OC)c2sc(NC(=O)C3COc4ccccc4O3)nc12 (stereo not drawn) | 10.2% (inactive) |
| CCCCNC(=O)CSc1nnc(-c2ccco2)n1C | 93.8% (active) |
| O=S(=O)(c1cccs1)N1CCc2ccccc2C1 | 1.16% (inactive) |
| C[C@H](NC(=O)OC(C)(C)C)c1nnc(SCC(=O)Nc2ccc(Br)cc2)o1 | 13% (inactive) |
| COc1cccc(C2/C(=C(/O)c3ccc(F)cc3)C(=O)C(=O)N2CCN(C)C)c1 (stereo not drawn) | 3.73% (inactive) |
| CCOc1cc(-c2conc2N)cc(OCC)c1OCC | 0.9% (inactive) |
| Cc1ccc(C(C(=O)NCc2ccco2)N(CC2CCCO2)C(=O)Cn2nnc3ccccc32)cc1 (stereo not drawn) | 4.86% (inactive) |
| Nc1ncc(-c2cc3ccccc3oc2=O)s1 | -7.46% (inactive) |
| Cc1ccc(C(=O)NCCNS(=O)(=O)c2ccccc2)cc1 | 9.54% (inactive) |
| CCCc1[nH]nc2c1C(c1c(C)nn(-c3ccccc3)c1Cl)C(C#N)=C(N)O2 (stereo not drawn) | -4.58% (inactive) |
| COc1ccc(S(=O)(=O)N2CCCC2)c(C)c1C | 2.42% (inactive) |

| Compound | inhibition |
| --- | --- |
| CCS(=O)(=O)N1CCN(C(=O)c2cccs2)CC1 | 0.17% (inactive) |
| CCOC(=O)CN1C(=O)C(O)(CC(=O)c2ccccn2)c2ccccc21 (stereo not drawn) | -1.14% (inactive) |
| CCOc1ccc(C(=O)NC2CCN(S(=O)(=O)CC)CC2)cc1 | -10.3% (inactive) |
| CC(=O)OCc1cc(=O)n(C)c(=O)n1C | 15.5% (inactive) |
| CCN(CC(=O)Nc1ccc2c(c1)OCCO2)Cc1cc(=O)oc2cc(C)c(C)cc12 | 12.7% (inactive) |
| CC(C)=C(NC(=O)c1ccco1)C(=O)NCCc1nc2ccccc2[nH]1 | -31.3% (inactive) |
| CCOc1cccc(NC(=O)C2CCCN(S(=O)(=O)c3ccc(OC)cc3)C2)c1 (stereo not drawn) | -15.6% (inactive) |
| CCOc1ccccc1C1CC(c2ccccc2)Nc2nc(N)nn21 (stereo not drawn) | 5.12% (inactive) |
| CCC(=O)c1cc2c(cc1NC(=O)c1cccs1)OCCO2 | 1.58% (inactive) |
| COc1ccc(NC(=O)c2c(SC)nsc2SC)cc1 | 0.33% (inactive) |
| CCOC(=O)C1CCCN(C(=O)c2cncc(Br)c2)C1 (stereo not drawn) | -1.24% (inactive) |
| O=S1(=O)CC(NCc2ccccc2)C(Nc2ccc(Cl)cc2)C1 (stereo not drawn) | -10.7% (inactive) |
| CNC(=O)C1CC(=O)N(Cc2ccc3c(c2)OCO3)C(=Nc2ccc(F)cc2)S1 (stereo not drawn) | 4.87% (inactive) |
| CN1C(=O)c2ccc(NC(=O)C3CCCCC3)cc2C1=O | 16.2% (inactive) |
| Cc1ccc(C(=O)Nc2ccccc2C(=O)NC2CCCCC2)cc1S(=O)(=O)N1CCOCC1 | 15.1% (inactive) |
| Cn1c(=O)c(C(=O)Nc2ncccn2)c(O)c2ccccc21 | 1.1% (inactive) |
| CCC(C(=O)Nc1ncccn1)(C(F)(F)F)C(F)(F)F | -11.8% (inactive) |
| Fc1ccc(OCc2nn3c(Cn4nnc5ccccc54)nnc3s2)cc1 | 17.2% (inactive) |
| Cc1ccc(-c2noc(CSc3nnnn3-c3ccccc3)n2)cc1 | 0.15% (inactive) |
| CCCCn1c(SCC(=O)NCC2CCCO2)nc2ccc(N3CCOCC3)cc2c1=O (stereo not drawn) | 20.6% (inactive) |
| O=C(Nc1cccnc1)c1noc2c1CCCCC2 | -9.22% (inactive) |
| COC(=O)C1=C(C)NC(=O)NC1/C=C/c1ccccc1 (stereo not drawn) | -8.21% (inactive) |
| S=C1SCN(CCN2CCOCC2)CN1Cc1ccccc1 | 22.5% (inactive) |

| Compound | inhibition |
| --- | --- |
| O=C(CSc1nnc(-c2ccco2)n1-c1ccccc1)NCCc1ccccc1 | -9.86% (inactive) |
| CCN(CC)P(=O)(C(NC(=O)OC)C(F)(F)C(F)(F)C(F)(F)C(F)F)N(CC)CC (stereo not drawn) | 32.7% (inactive) |
| COC(=O)c1ccc(C2C3=C(Nc4nnnn42)c2ccccc2OC3)cc1 (stereo not drawn) | -1.69% (inactive) |
| CC(C)(C)n1c(=O)[nH]c2c(c1=O)CCC2 | 21.8% (inactive) |
| Cc1ccc(-n2nc3c(c2NC(=O)c2ccc4c(c2)OCO4)CSC3)c(C)c1 | 28.8% (inactive) |
| CN1c2ccccc2-c2nc3ccccc3n2C1c1ccco1 (stereo not drawn) | -25.5% (inactive) |
| Cc1nnc(NC(=O)CSc2nccn2-c2cccc(C)c2C)s1 | -0.12% (inactive) |
| COC(=O)C(C)n1cnc2c(nnn2-c2cccc(Cl)c2)c1=O (stereo not drawn) | -3.96% (inactive) |
| CCOC(=O)C1CCN(C(=O)CSc2cc(=O)n(C)c3ccccc23)CC1 | 3.52% (inactive) |
| CC(C)C[C@H](NC(=O)Nc1cccc(C(F)(F)F)c1)C(=O)O | -11.4% (inactive) |
| OC(COc1ccccc1)Cn1cc(Br)cn1 (stereo not drawn) | -0.2% (inactive) |
| Cn1c(SCc2c(F)cccc2Cl)nnc1-c1cnccn1 | 4.26% (inactive) |
| CCOC(=O)C1C(=O)OC2(CCCC2)C1C(=O)OCC (stereo not drawn) | 0.52% (inactive) |
| COc1cccc2cc(C(=O)N(C)C)c(=O)oc12 | -3.65% (inactive) |
| CC(=O)Nc1cc2ccc(OC(C)=O)cc2oc1=O | 1.98% (inactive) |
| Cc1ccnc(N2CCN(C(=O)CSc3nc4ccccc4nc3N3CCCCC3)CC2)c1 | 6.59% (inactive) |
| CC(C)(C)n1nc2c(c1NC(=O)c1ccc(S(=O)(=O)N3CCCC3)cc1)CS(=O)C2 (stereo not drawn) | 1.54% (inactive) |
| C=CCn1c(=O)c2ccccc2n2c(SCC(=O)N3CCCc4ccccc43)nnc12 | 12.1% (inactive) |
| COc1ccccc1Nc1nc(N)nc(CN(C)C2CCCCC2)n1 | -2.91% (inactive) |
| COc1ccccc1C1/C(=C(/O)c2ccc(C)cc2)C(=O)C(=O)N1Cc1ccco1 (stereo not drawn) | 22.9% (inactive) |
| CCN1C(=O)CS/C1=N\c1nccs1 | 2.24% (inactive) |
